High-throughput results: PubChem BioAssay, National Center for Advancing Translational Sciences (NCATS)
Rab9 prom act = Rab9 promoter activation. Huh7 Rab9 promoter-luciferase reporter, luminescence, 24 h. Potency, µM (top dose mostly 9.22 µM), inactives show at the highest dose activation, negative = inhibition, most hits filed as activators. 2.8% of 320,000 active. AID 485297; note: % of control where 0% means no effect; nearly all actives have a fitted effect of over 60% in size
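Cell-based reporter: Huh7 stable for Rab9 promoter-driven luciferase, plated in reduced-serum medium with 10% FBS at 1500 cells/well, compound-treated 24 h at 37 °C, luminescence read after 10 min reagent.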
SMN2 splice up = enhancers of SMN2 splice variant expression | HEK293 SMN2-luciferase splicing reporter, luminescence, 30-36 h | Potency, µM (titrated, usually from 46.1 µM), for the others: at the highest dose activity change, positive = activation, usual class: activators | 2.8% of 210,000 active | AID 1458; note: % of control where 0% means no effect; nearly all actives have a fitted effect of over 55% in size
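HEK293 cells carry an SMN2 minigene-luciferase reporter in which exon 7 inclusion puts luciferase in frame. Cells were seeded at 2000 cells/well, attached for 10-12 hours, then exposed to compounds for 30-36 hours at 37C before ONE-Glo luminescence.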
ELG1 genotox = genotoxicity induction in ELG1-luciferase HEK293T cells; Potency, µM (doses to about 46 µM), without a hit: at the highest dose activity change, positive = activation, actives largely listed as activators; 1.3% of 330,000 active; AID 504466; HEK293T ELG1-luciferase reporter, luminescence, 16 h; note: % of control where 0% means no effect; nearly all actives have a fitted effect of over 60% in size
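ELG1-luciferase HEK293T cells, 2,000/well; compound pinned in; 16 hr, 37 °C, 5% CO2; ONE-Glo, 30 min RT; luminescence on CCD imager.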
KinaseGlo FLuc = blocks Kinase-Glo luciferase, a counter-screen artifact | 0.28% of 200,000 active | Q27757 | AID 1379 | Potency, µM (top dose mostly 38.3 µM), for the others: top-dose activity change, negative = inhibition, most hits filed as inhibitors | Kinase-Glo luciferase, ATP luminescence, 8 min; note: % is set by controls: 0 for no effect and ±100 for the full control effect; nearly all actives have a fitted effect of over 60% in size
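Substrate mix (final 50 mM imidazole pH 7.2, 50 mM KCl, 7 mM MgCl2, 10 uM ATP, 0.01% Tween 20, 0.05% BSA) plus pin-tool compound, then Kinase-Glo detection mix; 8 min ambient, luminescence read.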
NPC1 prom act = activators of NPC1 promoter; Potency, µM (doses to about 9.22 µM), for the others: at the top dose activation, usual class: activators; 2.4% of 320,000 active; Huh7 NPC1 promoter luciferase reporter, 24 h; AID 485313; note: % of control where 0% means no effect; nearly all actives have a fitted effect of over 60% in size
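Huh7 reporter cells (NPC1 promoter driving luciferase) are dosed with compound for 24 h at 37 °C, 5% CO2; luciferase detection reagent is then added and luminescence measured after 10 min at ambient temperature.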
FLuc counter = counter-screen for miR-21 project: firefly luciferase inhibitors or activators; P08659; purified FLuc, Km substrates, luminescence inhibition; Potency, µM (doses to about 57.5 µM), inactives show at the top dose activity change, negative = inhibition, most hits filed as inhibitors; 6.9% of 360,000 active; AID 588342;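 note: plate controls were vehicle for no effect and reference inhibitor for full effect; nearly all actives have a fitted effect of over 55% in size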
Target sequence (P08659 whole entry, looked up): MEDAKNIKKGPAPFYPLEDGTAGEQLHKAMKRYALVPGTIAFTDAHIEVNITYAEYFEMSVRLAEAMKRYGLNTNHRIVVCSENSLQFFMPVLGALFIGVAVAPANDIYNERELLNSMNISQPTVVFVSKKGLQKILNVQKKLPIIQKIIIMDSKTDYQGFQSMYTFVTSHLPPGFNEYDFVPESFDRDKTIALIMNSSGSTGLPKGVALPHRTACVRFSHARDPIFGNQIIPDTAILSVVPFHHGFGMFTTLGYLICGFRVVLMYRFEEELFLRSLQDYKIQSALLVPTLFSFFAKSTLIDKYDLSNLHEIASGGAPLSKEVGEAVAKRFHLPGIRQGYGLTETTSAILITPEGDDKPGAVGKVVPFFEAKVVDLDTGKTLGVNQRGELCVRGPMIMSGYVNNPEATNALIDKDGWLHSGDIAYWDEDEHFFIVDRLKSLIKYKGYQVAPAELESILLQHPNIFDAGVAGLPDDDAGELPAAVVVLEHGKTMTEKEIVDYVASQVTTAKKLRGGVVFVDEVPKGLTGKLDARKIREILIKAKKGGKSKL
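Purified P. pyralis luciferase (10nM final) with 10uM D-luciferin and 10uM ATP (Km levels) in 50mM Tris acetate pH 7.5, 10mM Mg acetate, 0.01% Tween-20, 0.05% BSA; qHTS 6-point titration, ~60 µM downward; luminescence read.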
An asterisk follows results filed as active; ? = inconclusive; · = not tested or not shown; [ ] = another dose, or the depositor's remark. Rows were chosen to be rich in hits. Some 7.5% of all compounds tested hit in one or more screens of this group. Calls come from the whole dose curve; as a rule, active = well fitted curve in the direction sought with a large enough effect; inconclusive = small, poorly fitted or top-dose-only effect, or another doubt; inactive = no such curve, though single readings can be large; an effect the other way counts as inactive or inconclusive. Potency is the fitted concentration of half-maximal effect.

SMILES	Rab9 prom act	SMN2 splice up	ELG1 genotox	KinaseGlo FLuc	NPC1 prom act	FLuc counter
CCN(C(=O)c1ccco1)c1nnc(-c2cccnc2)s1	?	·	?	·	?	13µM*
O=C(Nc1ccc(C(=O)N2CCCCC2)cc1)C1=CSCCO1	?	·	?	·	2.8µM*	12µM*
COc1cc(Cl)c(C)cc1NC(=O)CNC(=O)Cn1ccc2ccccc2c1=O	·	-7%	·	·	·	0%
C(=N\Nc1nn2cnnc2c2ccccc12)/c1ccco1	-4%	-28%	4%	-18%	0%	-12%
O=C(CSc1nc2ccccc2s1)N/N=C/c1ccc(C(=O)O)cc1	-2%	12%	1%	2%	-1%	27µM*
Cc1cccc(C(=O)Oc2ccc(/C=N/NC(=O)c3cc(O)cc(O)c3)cc2)c1	4%	·	7%	·	-1%	?
NC(=O)c1ccccc1NC(=O)/C=C/C(=O)O	1%	-27%	2%	7%	-2%	6%
O=C(Nc1cccc(-c2cn3ccccc3n2)c1)c1cccc(Cl)c1	18%	-21%	-5%	1%	-1%	2.4µM*
COc1ccc(OC)c(/C=N/NC(=O)c2cc3c(OC)cc(OC)cc3[nH]2)c1	3%	·	-10%	·	9%	15µM*
N#C/C(=C\c1ccc(F)c(Br)c1)C(=O)NC1CC1	4µM*	·	10µM*	·	3.2µM*	?
CCc1ccc2[nH]c(=O)c(-c3ccccc3)c(O)c2c1	6%	·	3%	·	-3%	21µM*
Cc1ccc(Cn2c(CNC(=O)c3cccc(C)c3)nc3ccccc32)cc1	·	9%	·	·	·	-1%
CCC1CSC(Nc2ccc(C(=O)/C=C/c3ccc(Oc4ccccc4)cc3)cc2)=N1 (stereo unspecified)	-6%	-66%	9%	-4%	0%	13µM*
CCn1cnc2cc(NC(=O)c3ccc(C)cc3)ccc21	4µM*	·	?	·	2µM*	11µM*
Nc1nc(-c2c[nH]c3ccccc23)cs1	?	?	-2%	-7%	12%	?
Cc1cc(O)c(Sc2ncn[nH]2)cc1NS(=O)(=O)c1ccc(Cl)cc1	2%	·	-1%	·	0%	4%
Cc1c(C(=O)OCc2ccc(F)cc2)sc2nc3n(c(=O)c12)CCC3	26%	·	7%	·	4%	15µM*
COc1ccc(/C=C/C(=O)OCC(=O)Nc2cc(S(=O)(=O)N(C)C)ccc2Cl)cc1	-1%	3%	3%	-1%	-6%	12µM*
COc1ccccc1CNc1ccc(-c2nc(C)no2)cc1[N+](=O)[O-]	·	·	·	·	·	13µM*
O=C(Nc1ccc2c(c1)OCCO2)C(=S)NCc1ccccc1	25%	?	10%	-2%	17%	6µM*
CC1=C(C(=O)NCc2cccc(Cl)c2)C2(CCCCCC2)OC1=O	·	·	·	·	·	-3%
Cc1ccc(-c2nc(-c3cc4cccc(OCc5cccc(C)c5)c4oc3=O)no2)cc1	·	6%	·	·	·	0%
Cc1cccc2cc(-c3nc4ccc(C(=O)O)cc4[nH]3)c(=O)oc12	?	·	?	·	?	0.43µM*
CCN(CC)c1ccc(NC(=O)c2ccc3c(c2)c(C)c(C)n3C)cc1	1%	-28%	1%	-4%	-4%	9.5µM*
COc1ccc(NC(=O)Cn2c(=O)n(Cc3ccc4c(c3)OCO4)c(=O)c3ccc(C(=O)NC4CCCCC4)cc32)cc1	·	10%	·	·	·	1%
O=c1c(-c2nc3ccccc3s2)cccn1Cc1ccc(Cl)cc1	?	-20%	?	-8%	22%	13µM*
O=C(N/N=C/c1nn(-c2ccccc2)cc1-c1ccccc1)c1ccncc1	-2%	?	-1%	-2%	2%	9.5µM*
Cc1nc(-c2ccc(Cl)cc2)sc1C(=O)O	?	11µM*	?	-1%	?	15µM*
